What all share (experiment): NCI-60 one-dose screen, 48 h (100 = growth as untreated, 0 = no growth, -100 = all killed)
Common to all, as to details: 10 µM unless noted

Assay [1] deals with DU-145 prostate.
Assay [2] deals with K-562 leukemia.
Assay [3] deals with MALME-3M melanoma.
The subject of assay [4] is MDA-MB-231 breast.
The subject of assay [5] is SF-268 CNS.
For assay [6], the system named is SF-295 CNS.
Assay [7] concerns SF-539 CNS.
The subject of assay [8] is UACC-257 melanoma.

The panel holds about 83,000 compounds, 20% with a hit somewhere; the sample as a whole holds those more often.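 Method: cells in 96-well plates; compound added at one concentration; 48 h incubation; percent growth measured; values under 10 scored active.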 Values without a mark were called inactive. Activity calls are given as the source filed them.

`CC1(C)CC[C@]2(CN)CC[C@]3(C)C(=CC[C@@H]4[C@@]5(C)CCCNC(C)(C)[C@@H]5CC[C@]43C)[C@H]2C1`: the growth is 109% in assay [1]; 3.16% (active) in assay [2]; 102% in assay [3]; 106% in assay [4]; 98.6% in assay [5]; 104% in assay [6]. In addition, the growth in assay [7] was 99.7%; in assay [8], 117%.

For `CCn1c(SCC(=O)Nc2cccc(C(=O)/C=C/c3ccc(C)cc3)c2)nc2ccccc2c1=O`, the growth in assay [1] is 77.2%; in assay [2], 55.4%; in assay [3] it was 103%; in assay [4] it was 92.1%; in assay [5] it was 87.2%; in assay [6], 104%. For the same compound, the growth in assay [7] was 86.5%; in assay [8] it was 105%.

Consider `CC/C(=C/c1cc(OC)ccc1O)c1ccc2cc(OC)ccc2[o+]1`, for which the growth in assay [1] is 68.6%; in assay [2] it was 20.3%; in assay [3], 53.1%; in assay [4], 66.2%; in assay [5], 61.6%; in assay [6], 52.2%. Further, the growth in assay [7] is 52.7%; in assay [8], 65.6%.

For `N#Cc1cnc2ccc(-c3cnc4[nH]ncc4c3)cc2c1N1CCc2cc(F)c(Cl)cc21`, the growth was 7.85% (active) in assay [1]; 16.6% in assay [2]; 0.688% (active) in assay [3]; 10.9% in assay [4]; 8.85% (active) in assay [5]; -18.8% (active) in assay [6]. The values for the growth in assay [7] and in assay [8] were -27.1% (active) and 36%, respectively.

In the case of `Cn1ccnc1C(=O)/C=C/c1ccc(CNC(=O)c2ccc(Cl)cc2)cc1`, the growth is 10.2% in assay [1]; 13.2% in assay [2]; 73.5% in assay [3]; 13.3% in assay [4]; 10.1% in assay [5]; 13.8% in assay [6]. Besides, the growth in assay [7] is -26.7% (active); in assay [8], 67.9%.

In the case of `COc1cc(/C=C2\C(=O)Nc3ccccc32)ccc1OCc1ccc(Cl)cc1`, the growth is 98.7% in assay [1]; 98.5% in assay [2]; 95.5% in assay [3]; 99% in assay [4]; 98.6% in assay [5]; 103% in assay [6]. Further, the growth is 98% in assay [7] and 125% in assay [8].

As to `C#CCOc1ccc(/C=N\Nc2nc(-c3ccc(C)cc3)cs2)cc1OC`, the growth in assay [1] was 85.3%; in assay [2], 69.6%; in assay [3] it was 116%; in assay [4], 88.6%; in assay [5], 102%; in assay [6], 92.4%. In addition, the growth in assay [7] was 96.4%; in assay [8], 93.3%.

As to `CC(c1ccccc1)N1CSc2nc3ncncc3n2C1` (stereo not drawn), the growth was 33.3% in assay [1]; 20.9% in assay [2]; 38.2% in assay [3]; 32.7% in assay [4]; 28.4% in assay [5]; 21.6% in assay [6]. Also, the growth in assay [7] is 23.5%; in assay [8], 44.5%.

As for `COc1ccc(Oc2ccc(/C=N/NC(=O)CSc3nc4ccccc4c(=O)n3-c3ccc(Cl)cc3)cc2)cc1`, the growth is 49.2% in assay [1]; 58.4% in assay [2]; 63.9% in assay [3]; 46.7% in assay [4]; 57.9% in assay [5]; 67.7% in assay [6]. In addition, the results for the growth in assay [7] and in assay [8] were 32.2% and 94.7%, respectively.

With `Cn1ccnc1C(=O)/C=C/c1ccc(CNC(=O)c2c(F)c(F)c(F)c(F)c2F)cc1`, the growth in assay [1] is 17.7%; in assay [2], 21.1%; in assay [3], 97%; in assay [4] it was 30.3%; in assay [5], 29.4%; in assay [6], 90.4%. In addition, the growth in assay [7] was 2.82% (active); in assay [8] it was 77%.

On to `COc1c(N2CC3CCCNC3C2)c(F)cc2c(=O)c(C(=O)N/N=C/c3ccc(F)cc3)cn(C3CC3)c12` (stereo not drawn), for which the growth in assay [1] is 102%; in assay [2], 18.9%; in assay [3], 86.3%; in assay [4], 82.3%; in assay [5] it was 82.9%; in assay [6], 97.7%. For the same compound, the values for the growth in assay [7] and in assay [8] were 87.7% and 79.5%, respectively.

With `O=C(CNc1nc(-c2cccc([N+](=O)[O-])c2)cs1)Nc1cccc(Cl)c1`, the growth in assay [1] was 112%; in assay [2], 97.1%; in assay [3], 104%; in assay [4] it was 101%; in assay [5], 99.7%; in assay [6], 102%. For the same compound, the growth is 101% in assay [7] and 118% in assay [8].

`Cn1ccnc1C(=O)/C=C/c1ccc(NC(=O)c2ccc(F)cc2)cc1`: the growth was 9.78% (active) in assay [1]; 15% in assay [2]; 87.8% in assay [3]; 22.1% in assay [4]; 21.8% in assay [5]; 52.5% in assay [6]. The growth was -3.29% (active) in assay [7] and 84.2% in assay [8].

As to `COc1cc(-c2nnc(SCc3ccc(O)c4ncccc34)n2-c2ccccc2)cc(OC)c1OC`, the growth in assay [1] is 15.2%; in assay [2] it was 4.83% (active); in assay [3], -4.75% (active); in assay [4], 24.7%; in assay [5], 8.87% (active); in assay [6] it was 0.13% (active). For the same compound, the figures for the growth in assay [7] and in assay [8] were 0.686% (active) and -18.1% (active), respectively.

With `COc1ccc2c(c1)c(CC(=O)[Se]CC#N)c(C)n2C(=O)c1ccc(Cl)cc1`, the growth is -37.1% (active) in assay [1]; 14.5% in assay [2]; 6.79% (active) in assay [3]; 9.39% (active) in assay [4]; 35.6% in assay [5]; -11.7% (active) in assay [6]. In addition, the growth in assay [7] was 9.61% (active); in assay [8], -10% (active).

For `O=C1[C@H]2Cc3c([nH]c4ccccc34)[C@@H](c3c(Cl)cccc3Cl)N2C(=O)CN1C1CCN(CC2CCCCC2)CC1`, the growth in assay [1] was 48.9%; in assay [2], 9.76% (active); in assay [3], 85.5%; in assay [4] it was 75%; in assay [5], 84.4%; in assay [6] it was 105%. Moreover, the growth was 95.4% in assay [7] and 110% in assay [8].

The values above are taken from PubChem BioAssay (NCI).
